Screening results: PubChem, The Scripps Research Institute Molecular Screening Center
The list is not random: actives were taken first. Their share in the collection is about 4.8%.
ssDAF12 agonist – S. stercoralis DAF-12 nuclear receptor activators, primary screen, cell-based, luminescence, HEK293, GRIP1 co-expression, lit1-tk-luc. HEK293 ssDAF-12/GRIP1 lit1-tk-luc reporter; % of 3 µM dafachronic acid response. activation, % at 6.8 µM. 370,000 compounds, 1% hits. AID 652126, 2013;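 active = activation above the mean over all tested compounds plus 3 SD, cut at about 0.9% in these data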;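 note: 0% = DMSO-only wells and 100% = 3 µM delta7-dafachronic acid wells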
DAX1 inh-1 – DAX1 (NR0B1) inhibitors, primary screen, cell-based, HEK293, Gal4-DAX1, luciferase luminescence. 340,000 compounds, 0.99% hits. Nuclear receptor subfamily 0 group B member 1 (Homo sapiens), P51843. inhibition, % at 6.75 µM. HEK293 Gal4-DAX1 luciferase reporter. AID 504766, 2011;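 active = inhibition above the mean over all tested compounds plus 3 SD, cut at about 4.2% in these data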;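 note: 0% = DAX1-transfected cells with DMSO and 100% = empty-vector control cells with DMSO; inhibition shows as a rise in luminescence from relieved DAX1 repression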
Target sequence (P51843 207-470 limits assumed): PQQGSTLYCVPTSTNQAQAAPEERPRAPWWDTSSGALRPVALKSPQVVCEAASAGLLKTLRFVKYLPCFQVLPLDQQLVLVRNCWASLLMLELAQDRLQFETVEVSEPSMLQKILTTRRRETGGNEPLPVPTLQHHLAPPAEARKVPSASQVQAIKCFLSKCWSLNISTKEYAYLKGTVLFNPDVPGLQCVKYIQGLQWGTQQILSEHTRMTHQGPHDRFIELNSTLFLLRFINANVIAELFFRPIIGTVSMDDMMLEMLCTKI
hgDAF12 agonist – H. glycines DAF-12 receptor agonists, primary screen, cell-based, luminescence, HEK293, GAL4 fusion, UAS-luciferase; 370,000 compounds, 1.8% hits; Nuclear hormone receptor DAF-12 (Heterodera glycines), GAL4 fusion; activation, % at 6.8 µM; HEK293 GAL4-hgDAF12 UAS-luciferase reporter, agonist luminescence; normalized to butyrate control; AID 687014, 2013;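 active = activation above a cutoff set at the mean of all screened compounds plus 3 SD, cut at about 10% in these data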;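 note: 0% = DMSO wells and 100% = sodium butyrate wells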
hcDAF12 agonist – H. contortus DAF-12 nuclear receptor activators, primary screen, cell-based, luminescence, HEK293, lit1-tk-luc reporter | HEK293 hcDAF-12 lit1-tk-luc reporter; 0% DMSO, 100% Δ7-dafachronic acid | activation, % at 6.8 µM | 370,000 compounds, 1.4% hits;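 active = activation above the mean of all tested compounds plus 3 SD, cut at about 5.5% in these data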;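 note: 100% = response to 3 µM Δ7-dafachronic acid high control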
SMARCA2 act – SMARCA2 (BRM) function activators, primary screen, cell-based, luminescence, high throughput; MG213 cells, MMTV-luciferase reporter, dexamethasone, overnight; activation, % at 9.1 µM; 370,000 compounds, 1% hits; AID 652017, 2013; in the data active = activation above about 7.8%;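 note: 0% = vehicle wells and 100% = reference activator wells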
DAX1 inh-2 – DAX1 (NR0B1) inhibitors on StAR promoter, primary screen, cell-based, luminescence, SF-1 (NR5A1), full-length DAX-1. AID 652010, 2013. 370,000 compounds, 1.1% hits. inhibition, % at 6.8 µM. HEK293T StAR-luciferase reporter, SF-1/DAX-1 repression relief;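 active = inhibition above the mean over all tested compounds plus 3 SD, cut at about 3.6% in these data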;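 note: 0% = DAX-1 cells with DMSO and 100% = cells lacking DAX-1 with DMSO; higher inhibition means more luminescence from relief of DAX-1 repression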
Active calls of the source: *; . = no result given.

SMILES	ssDAF12 agonist	DAX1 inh-1	hgDAF12 agonist	hcDAF12 agonist	SMARCA2 act	DAX1 inh-2
COc1ccc(C#Cc2c(-c3ccsc3)oc3ccc(-c4cc(OC)c(OC)c(OC)c4)cc23)cc1	-1	0	4	5.6*	0	-1
O=C(CSc1ccc(-c2ccccn2)nn1)c1ccccc1	-1	4.6*	9	2	3	0
CC(=O)c1c(C)n(-c2ccc(Br)cc2)c2ccc(O)cc12	-2	0	1	-3	-1	0
CCOn1c(=O)c(-c2ccc(F)cc2)[n+]([O-])c2ccccc21	-1	4.8*	-2	1	-3	0
CC(=O)c1ccccc1NC(=O)COC(=O)c1cc2ccccc2[nH]1	0	-1	-3	2	2	-2
CC(=O)c1ccccn1	-1	6.0*	0	-2	2	0
COc1ccc(N=Cc2c(O)n(-c3cccc(C)n3)c(=O)c3ccccc23)c(OC)c1	-2	5.2*	0	-1	0	0
O=C(Nc1ccc(S(=O)(=O)N2CCCC2)cc1)c1ccc(Br)o1	-1	-1	0	0	-2	0
COc1ccc(-c2cc3c(=O)n(CC(=O)NCCCN4CCC(N5CCCCC5)CC4)nc(C)n3n2)cc1	-1	1	1	0	-2	4.5*
COc1ccc(C(=O)CSC#N)cc1OC	-1	2	13*	0	-2	-1
Cc1ccc2nc(-c3ccc(NS(=O)(=O)c4ccc(F)c(F)c4)cc3)sc2c1	1	2	17*	6.4*	4	5.8*
O=C(Nc1nc(-c2ccc(Cl)s2)cs1)c1ccco1	-1	3	12*	1	-1	1
CCOC(=O)c1ccc(N/C=C/C(=O)C(C)(C)C)cc1	0	3	13*	-1	4	2
O=C(NCc1ccccc1)Nc1cccn(Cc2ccc(F)cc2)c1=O	-2	0	-2	-4	-3	-1
Cc1ccc(/C=C/C(=O)c2ccc(O)cc2)cc1	-1	4.4*	11*	2	3	0
O=C(O)CCC(=O)NCC1OCCc2ccccc21 (stereo not given)	-1	0	4	-1	-2	0
CC(C)CNC(=O)c1ccccc1N(Cc1ccccc1)S(C)(=O)=O	1	3	0	-2	-1	0
Cc1nnc2n(c1=O)N=C(c1ccc(Cl)cc1)CS2	0	-1	8	6.0*	0	2
COc1ccc(Cc2nc3ccc(C(=O)NC(C)C)cc3o2)cc1	0	2	3	0	5	0
Cc1cccc(NC(=O)c2c(C)nc3ccccn23)c1	-1	-1	3	-1	0	1
COc1cc(OC)c(OC)cc1/C=N/n1c(C)nc2ccccc2c1=O	-1	-1	4	-3	-2	-1
CC(C)C(OC(=O)c1ccccc1)c1nccc2ccccc12 (stereo not given)	0	4.2*	4	5	4	1
COc1ccc(OC)c(/C=N/NC(=O)c2cnccn2)c1	-1	4.4*	1	1	-2	0
CCOc1ccc(-c2cc(C(=O)N3CCC(C)CC3)c3ccccc3n2)cc1	0	0	2	0	1	2
O=C(c1ccc2c3n(nc2c1)-c1ccccc1CO3)N1CCCCC1	0	-2	11*	6.5*	8	3
SMILES	ssDAF12 agonist	DAX1 inh-1	hgDAF12 agonist	hcDAF12 agonist	SMARCA2 act	DAX1 inh-2
CCCN(CC(=O)Nc1cc(Cl)ccc1Cl)C(=O)c1ccc(N2CCCC2=O)cc1	-1	-1	-1	-1	-3	2
COc1cc(-n2c(N)c(C(=O)NCc3ccco3)c3nc4ccccc4nc32)cc(OC)c1OC	0	0	8	-1	2	-1
Cc1cc(N2CCN(Cc3ccccc3)CC2)n2nc(C)nc2n1	-1	.	0	1	-6	1
COc1ccc(Cc2c(C(C)(C)C)nc3cc(C)c(Br)c(C)n23)c(C)c1	1.8*	.	4	0	-2	0
CC(C)Cc1cc(C(=O)Nc2cccnc2)no1	1	1	10	3	7.9*	4.4*
Cc1ccc(Cc2nc(-c3ccccn3)no2)cc1	0	2	13*	3	8	3
Fc1ccc(Cc2nnc(-c3cccs3)o2)cc1	-1	4.3*	7	0	1	0
Cn1c(CSc2nc3ccccc3s2)nnc1SCC(=O)NCc1cccnc1	-1	0	-2	0	-3	0
CCOc1ccc(C(=O)c2nc3c(n2O)CCCC3)cc1	0	-1	5	1	-2	1
CCOc1ccc2nc(SCc3ccc(F)cc3)sc2c1	-1	0	3	0	1	0
CN(C)CC(=O)N[C@@H]1C=C[C@@H](CC(=O)NCCN2CCCCC2)O[C@@H]1CO	0	.	0	-2	7.8*	-1
Cn1cccc1-c1cc(C(=O)O)[nH]n1	-1	1	3	-2	-1	1
Cc1onc(-c2ccccc2)c1C(=O)OCC(=O)c1ccc(F)cc1	3.5*	4	3	-1	-3	-1
CN(C)S(=O)(=O)c1ccc(C(=O)Nc2ccccn2)cc1	-1	1	11*	0	1	2
Cc1ccc2nc(-c3ccc(NS(=O)(=O)c4ccccc4)cc3)sc2c1	0	0	4	0	1	1
COc1ccc(OC)c(N)c1	-1	5.1*	-3	-1	-1	-1
Cc1oc(=O)c(NC(=O)c2ccccc2)cc1C(N)=O	0	.	-1	1	3	0
Cc1cc(Oc2nc3c(C)cccn3c(=O)c2/C=C(\C#N)S(=O)(=O)c2ccccc2)ccc1Cl	1	0	4	6.2*	-1	1
COc1cc(OC)c(NC2c3ccccc3C(=O)N2c2cc(C)ccn2)cc1Cl (stereo not given)	0	0	12*	0	0	3.6*
O=C1CC[C@@H]2CC3(C[C@@H]4CCN1[C@H]24)Nc1ccccc1NC3=NC1CCCCC1 (stereo not given in full)	-1	5.2*	2	-1	-1	0
COc1ccc(/[N+]([O-])=C/c2ccoc2)cc1	0	3	11*	2	4	3
Nc1nc(-c2ccccc2)c(N=Nc2ccccc2Cl)s1	-1	-1	5	5.8*	-4	-1
